Laboratory results reported in PubChem BioAssay (EPA / NIEHS).
“And” between values parts separate entries of the source, which are not always exact repeats. Equal values may be shown once. Results filed as inconclusive are left out. The source made the active and inactive calls. The calls were made as follows, unless noted: active = hit-call score of the fitted dose curve at least 0.9, where 1 is the maximum; inactive = score below 0.9.

Assays:
[1] = read-out: Interleukin-1 alpha (IL1a), IL1A (gene 3552); assay: BSK_LPS_IL1a: BioMAP Diversity Plus: LPS Assay for Interleukin-1 alpha (IL1a) Biomarker Activity (AID 2283080); settings: primary human HUVEC with PBMC; actives raise or lower the signal
Procedure, shortened: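 Human umbilical vein endothelial cells co-cultured with PBMC and stimulated with LPS; IL-1a measured by ELISA 24 h after dosing. Bidirectional fitting against DMSO; cytotoxicity checked by SRB staining in parallel cultures.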

[2] = read-out: Monocyte Chemoattractant Protein-1 (MCP1), CCL2 (gene 6347); assay: BSK_LPS_MCP1: BioMAP Diversity Plus: LPS Assay for Monocyte Chemoattractant Protein-1 (MCP1) Biomarker Activity (AID 2283081); settings: primary human HUVEC with PBMC; actives raise or lower the signal;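 as to AC50: secreted MCP-1 protein quantified by ELISA in culture supernatant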
Procedure, shortened: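 Human umbilical vein endothelial cells co-cultured with PBMC, LPS-stimulated; secreted MCP-1 measured by ELISA 24 h after compound addition. Bidirectional curve fitting against DMSO baseline; SRB total-protein staining in parallel cultures for cytotoxicity.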

[3] = BSK_LPS_PGE2: BioMAP Diversity Plus: LPS Assay for Prostaglandin E2 (PGE2) Biomarker Activity (AID 2283082); settings: primary human HUVEC with PBMC; actives raise or lower the signal;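 as to AC50: secreted prostaglandin E2 measured by ELISA in LPS-stimulated co-culture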
Procedure, shortened: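 HUVEC plus PBMC co-culture stimulated with LPS; secreted PGE2 quantified by ELISA 24 h after chemical dosing. Activity fitted bidirectionally against DMSO as negative control and baseline; parallel SRB total-protein staining served as cytotoxicity check.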

[4] = read-out: Macrophage colony-stimulating factor (MCSF), CSF1 (gene 1435); assay: BSK_LPS_MCSF: BioMAP Diversity Plus: LPS Assay for Macrophage colony-stimulating factor (MCSF) Biomarker Activity (AID 2283083); settings: primary human HUVEC with PBMC; actives raise or lower the signal
Procedure, shortened: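 HUVEC–PBMC co-culture, M-CSF measured by ELISA 24 h after chemical dosing. Fitted in both directions relative to DMSO as negative control; overt cytotoxicity assessed by SRB total-protein staining in parallel cultures.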

[5] = read-out: Tissue Factor, F3 (gene 2152); assay: BSK_LPS_TissueFactor: BioMAP Diversity Plus: LPS Assay for Tissue Factor Biomarker Activity (AID 2283084); settings: primary human HUVEC with PBMC; actives raise or lower the signal
Procedure, shortened: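 Human umbilical vein endothelial cells co-cultured with PBMC were dosed with compound. Cell-surface CD142 was measured by ELISA 24 h later. Activity was fitted bidirectionally against DMSO, with SRB total-protein staining in parallel cultures for cytotoxicity.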

[6] = read-out: Tumor necrosis factor (Homo sapiens) (UniProt P01375); assay: BSK_LPS_TNFa: BioMAP Diversity Plus: LPS Assay for Tumour Necrosis Factor alpha (TNFa) Biomarker Activity (AID 2283085); settings: primary human HUVEC with PBMC; actives raise or lower the signal
Procedure, shortened: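 Human umbilical vein endothelial cells co-cultured with PBMC were exposed to test chemical and TNFa measured by ELISA 24 h after dosing. Bidirectional curve fitting was done relative to DMSO as negative control and baseline.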

[7] = read-out: Vascular cell adhesion molecule 1 (VCAM1), VCAM1 (gene 7412); assay: BSK_LPS_VCAM1: BioMAP Diversity Plus: LPS Assay for Vascular cell adhesion molecule 1 (VCAM1) Biomarker Activity (AID 2283086); settings: primary human HUVEC with PBMC; actives raise or lower the signal
Procedure, shortened: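 Human umbilical vein endothelial cells co-cultured with peripheral blood mononuclear cells under LPS stimulation were exposed to test chemical for 24 h. VCAM-1 levels were then measured by ELISA, with bidirectional curve fitting relative to DMSO as negative control and baseline.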

CD38, CD38 (gene 952) = assay: BSK_SAg_CD38: BioMAP Diversity Plus: SAg Assay for CD38 Biomarker Activity (AID 2283087); settings: primary human HUVEC with PBMC; actives raise or lower the signal
Procedure, shortened: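 Fluorescence ELISA of cell-surface CD38 served as the read-out, with either increase or decrease fitted against DMSO controls. Cells were a human umbilical vein endothelium plus PBMC co-culture under SEB/TSST-1 stimulation, measured 24 h after dosing.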

CD40, CD40 (gene 958) = assay: BSK_SAg_CD40: BioMAP Diversity Plus: SAg Assay for CD40 Biomarker Activity (AID 2283088); settings: primary human HUVEC with PBMC; actives raise or lower the signal
Procedure, shortened: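 HUVEC plus PBMC co-culture, superantigen-activated, with CD40 read by ELISA 24 h after dosing. Curves fitted in both directions against DMSO. Overt cytotoxicity checked by parallel SRB total-protein staining.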

CD69, CD69 (gene 969) = assay: BSK_SAg_CD69: BioMAP Diversity Plus: SAg Assay for CD69 Biomarker Activity (AID 2283089); settings: primary human HUVEC with PBMC; actives raise or lower the signal;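 as to AC50: cell surface CD69 protein quantified by ELISA with fluorescence detection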
Procedure, shortened: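 ELISA, fluorescence read-out: CD69 on human umbilical vein endothelial cell + PBMC co-culture, 24 h post-dosing. Gain or loss of signal fitted bidirectionally against DMSO baseline.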

[8] = read-out: Monocyte Chemoattractant Protein-1 (MCP1), CCL2 (gene 6347); assay: BSK_SAg_MCP1: BioMAP Diversity Plus: SAg Assay for Monocyte Chemoattractant Protein-1 (MCP1) Biomarker Activity (AID 2283090); settings: primary human HUVEC with PBMC; actives raise or lower the signal
Procedure, shortened: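 MCP-1 levels in the endothelial–PBMC SAg co-culture were quantified by ELISA at 24 h post-dosing; both increases and decreases versus DMSO scored. Cytotoxicity monitored by SRB total protein in parallel cultures.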

[9] = read-out: E-selectin (Homo sapiens) (UniProt P16581); assay: BSK_SAg_Eselectin: BioMAP Diversity Plus: SAg Assay for Eselectin Biomarker Activity (AID 2283091); settings: primary human HUVEC with PBMC; actives raise or lower the signal
Procedure, shortened: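 Human umbilical vein endothelial cells co-cultured with peripheral blood mononuclear cells, SAg system. E-selectin is measured by ELISA 24 h after dosing and fitted bidirectionally against DMSO. Cytotoxicity is checked by SRB staining of parallel cultures.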

[10] = BSK_SAg_PBMCCytotoxicity: PBMC Cytotoxicity Assessment in the BioMAP Diversity Plus: SAg Assay (AID 2283093); settings: primary human HUVEC with PBMC;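 also: PBMC viability measured as Alamar Blue reduction fluorescence at 546/580 nm; fitted both ways against DMSO so a hit may be loss or gain of signal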;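 as to AC50: PBMC superantigen activated with SEB plus TSST-1 one hour after compound addition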
Procedure, shortened: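 Human umbilical vein endothelial cells co-cultured with PBMC; PBMC (75,000/well) pre-treated with compound 1 h, then activated with SEB and TSST-1 (20 ng/mL final each) for 90 h. Alamar Blue added 6 h, fluorescence 546/580 nm; bidirectional fit versus DMSO.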

[11] = read-out: Interleukin-8 (IL8), CXCL8 (gene 3576); assay: BSK_SAg_IL8: BioMAP Diversity Plus: SAg Assay for Interleukin-8 (IL8) Biomarker Activity (AID 2283094); settings: primary human HUVEC with PBMC; actives raise or lower the signal
Procedure, shortened: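 Human umbilical vein endothelial cells co-cultured with peripheral blood mononuclear cells; IL-8 measured by ELISA 24 h after chemical dosing. Bidirectional concentration-response fitting used DMSO as negative control and activity baseline.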

[12] = BSK_SAg_Proliferation: Cell Proliferation Assessment in the BioMAP Diversity Plus: SAg Assay (AID 2283095); settings: primary human HUVEC with PBMC;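 also: relative cell number as total protein by SRB absorbance in sub-confluent culture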
Procedure, shortened: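 Human umbilical vein endothelial cells co-cultured with peripheral blood mononuclear cells; total protein measured by sulforhodamine B staining (0.1% SRB after 10% TCA fixation), absorbance at 560 nm, at 96 h. Bidirectional fit against DMSO baseline.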

[13] = BSK_SAg_SRB: Viability Assessment in the BioMAP Diversity Plus: SAg Assay (AID 2283096); settings: primary human HUVEC with PBMC;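 also: cells read one day after compound addition; hits may be either gain or loss of signal compared with DMSO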
Procedure, shortened: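 Endothelial/PBMC primary human co-culture; compound 24 h; fix 10% TCA, stain 0.1% SRB, A560; protein content as cytotoxicity proxy; bidirectional curve fit, DMSO = baseline.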

[14] = target: human CYP19A1, CYP19A1 (gene 1588) (UniProt P11511); assay: NVS_ADME_hCYP19A1: NovaScreen (NVS) CYP450-related Enzyme Activity (ADME) Assay for human CYP19A1 (AID 2283098; active = hit-call score of the fitted dose curve at least 0.9, where 1 is the maximum)
human CYP19A1, CYP19A1 (gene 1588), sequence (P11511 whole entry, looked up): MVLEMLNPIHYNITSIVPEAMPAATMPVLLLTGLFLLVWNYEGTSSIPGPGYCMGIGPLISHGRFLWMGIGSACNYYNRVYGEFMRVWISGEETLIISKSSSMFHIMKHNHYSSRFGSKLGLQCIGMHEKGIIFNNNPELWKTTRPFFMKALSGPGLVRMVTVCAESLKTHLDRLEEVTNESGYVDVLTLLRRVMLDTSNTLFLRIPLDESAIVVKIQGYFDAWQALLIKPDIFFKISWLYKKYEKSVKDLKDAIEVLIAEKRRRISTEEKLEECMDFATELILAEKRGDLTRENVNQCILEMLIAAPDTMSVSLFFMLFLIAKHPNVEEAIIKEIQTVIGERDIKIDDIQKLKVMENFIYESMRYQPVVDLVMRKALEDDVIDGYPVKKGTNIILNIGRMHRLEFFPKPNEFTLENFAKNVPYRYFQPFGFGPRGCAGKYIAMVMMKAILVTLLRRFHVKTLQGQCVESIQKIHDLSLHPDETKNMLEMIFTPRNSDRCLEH
Procedure, shortened: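 Cell-free enzyme assay with recombinant protein and a specific fluorogenic substrate, read by fluorescence intensity 0.5 h after dosing. Primary screen ran in duplicate at 10 uM; actives were retested in concentration series. Loss of signal versus acetonitrile baseline.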

E-selectin (Homo sapiens), sequence (P16581 whole entry, looked up): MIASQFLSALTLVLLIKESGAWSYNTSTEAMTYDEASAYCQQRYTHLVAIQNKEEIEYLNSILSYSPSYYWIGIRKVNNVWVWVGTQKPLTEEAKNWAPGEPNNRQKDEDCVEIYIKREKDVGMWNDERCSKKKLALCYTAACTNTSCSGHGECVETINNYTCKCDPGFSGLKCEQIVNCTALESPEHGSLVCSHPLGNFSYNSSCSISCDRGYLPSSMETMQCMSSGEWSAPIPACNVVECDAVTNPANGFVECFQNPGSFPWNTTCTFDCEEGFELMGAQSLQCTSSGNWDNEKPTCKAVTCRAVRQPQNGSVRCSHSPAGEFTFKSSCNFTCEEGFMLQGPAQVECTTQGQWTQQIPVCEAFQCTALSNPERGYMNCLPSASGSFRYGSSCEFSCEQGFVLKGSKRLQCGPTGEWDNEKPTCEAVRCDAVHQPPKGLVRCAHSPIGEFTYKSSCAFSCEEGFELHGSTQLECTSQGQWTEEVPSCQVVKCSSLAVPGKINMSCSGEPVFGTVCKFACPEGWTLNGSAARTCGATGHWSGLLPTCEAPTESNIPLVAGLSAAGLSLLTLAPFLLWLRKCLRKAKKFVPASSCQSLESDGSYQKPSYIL
Tumor necrosis factor (Homo sapiens), sequence (P01375 whole entry, looked up): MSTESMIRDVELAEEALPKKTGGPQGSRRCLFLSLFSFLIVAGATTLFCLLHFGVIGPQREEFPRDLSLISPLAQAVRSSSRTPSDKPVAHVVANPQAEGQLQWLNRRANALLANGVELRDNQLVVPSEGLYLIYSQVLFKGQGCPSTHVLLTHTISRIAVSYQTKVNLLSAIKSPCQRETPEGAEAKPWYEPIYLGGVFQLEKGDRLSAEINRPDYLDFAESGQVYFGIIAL

c1ccc(-c2ccccn2)nc1
outcome [1]: inactive
outcome [2]: inactive
outcome [3]: inactive
outcome [4]: inactive
outcome [5]: inactive
outcome [6]: inactive
outcome [7]: inactive
outcome (CD38, CD38 (gene 952)): inactive
outcome (CD40, CD40 (gene 958)): inactive
outcome (CD69, CD69 (gene 969)): inactive
outcome [8]: inactive
outcome [9]: inactive
outcome [10]: inactive
outcome [11]: inactive
outcome [12]: inactive
outcome [13]: inactive

CCO[Si](C)(OCC)OCC
outcome [1]: inactive
outcome [2]: inactive
outcome [3]: inactive
outcome [4]: inactive
outcome [5]: inactive
outcome [6]: inactive
outcome [7]: inactive
outcome (CD38, CD38 (gene 952)): inactive
outcome (CD40, CD40 (gene 958)): inactive
outcome (CD69, CD69 (gene 969)): inactive
outcome [8]: inactive
outcome [9]: inactive
outcome [10]: inactive
outcome [11]: inactive
outcome [12]: inactive
outcome [13]: inactive

COCc1c(C(C)C)nc(C(C)C)c(/C=C/[C@@H](O)C[C@@H](O)CC(=O)O)c1-c1ccc(F)cc1
AC50 [1]: 0.00777 µM (active)
outcome [2]: inactive
outcome [3]: inactive
outcome [4]: inactive
AC50 [5]: 7.78 nM (active)
outcome [6]: inactive
outcome [7]: inactive
AC50 (CD40, CD40 (gene 958)): 0.126 µM (active)
AC50 (CD69, CD69 (gene 969)): 29.3 nM (active)
outcome [8]: inactive
AC50 [9]: 21.5 nM (active)
outcome [10]: inactive
AC50 [11]: 7.83 nM (active)
AC50 [12]: 18.5 nM (active)
AC50 [13]: 35.5 nM (active)

c1ccc2c(c1)ccc1ncccc12
AC50 [1]: 20 µM (active)
AC50 [2]: 3.97 µM (active)
outcome [3]: inactive
outcome [4]: inactive
AC50 [5]: 6010 nM (active)
outcome [6]: inactive
AC50 [7]: 2.69 µM (active)
AC50 (CD38, CD38 (gene 952)): 29.7 µM (active)
AC50 (CD40, CD40 (gene 958)): 20 µM (active)
outcome (CD69, CD69 (gene 969)): inactive
outcome [8]: inactive
outcome [9]: inactive
outcome [10]: inactive
outcome [11]: inactive
outcome [12]: inactive
AC50 [13]: 28100 nM (active)

CCOC(=O)c1ccccc1C(=C1C=C(Br)C(=O)C(Br)=C1)c1cc(Br)c(O)c(Br)c1
AC50 [1]: 17.8 µM (active) and 14.7 µM (active)
AC50 [2]: 20.8 µM (active) and 20.9 µM (active)
AC50 [3]: 19.1 µM (active) and 19 µM (active)
AC50 [4]: 18.7 µM (active) and 17.4 µM (active)
AC50 [5]: 18.2 µM (active) and 12.6 µM (active)
AC50 [6]: 19.1 µM (active) and 18.9 µM (active)
AC50 [7]: 20.2 µM (active) and 19.9 µM (active)
AC50 (CD38, CD38 (gene 952)): 20.4 µM (active) and 18.8 µM (active)
AC50 (CD40, CD40 (gene 958)): 19.4 µM (active) and 19.1 µM (active)
AC50 (CD69, CD69 (gene 969)): 15.1 µM (active) and 15.6 µM (active)
AC50 [8]: 20.7 µM (active) and 21 µM (active)
AC50 [9]: 20.1 µM (active) and 18.8 µM (active)
outcome [10]: inactive
AC50 [11]: 19 µM (active) and 18 µM (active)
AC50 [12]: 18.3 µM (active) and 20.1 µM (active)
AC50 [13]: 21.1 µM (active) and 18.9 µM (active)

CC(CC=O)CCCC(C)(C)O (configuration not stated)
outcome [14]: inactive

CC(=O)[C@H]1[C@H](C#N)C[C@H]2[C@@H]3CC=C4C[C@@H](O)CC[C@]4(C)[C@H]3CC[C@@]21C
outcome [14]: inactive

O=C(Nc1ccccc1SSc1ccccc1NC(=O)c1ccccc1)c1ccccc1
AC50 [1]: 2.65 µM (active)
outcome [2]: inactive
outcome [3]: inactive
AC50 [4]: 5.44 µM (active)
outcome [5]: inactive
AC50 [6]: 5.18 µM (active)
AC50 [7]: 9.83 µM (active)
AC50 (CD38, CD38 (gene 952)): 5.21 µM (active)
AC50 (CD40, CD40 (gene 958)): 8.91 µM (active)
AC50 (CD69, CD69 (gene 969)): 2010 nM (active)
outcome [8]: inactive
outcome [9]: inactive
AC50 [10]: 2.78 µM (active)
AC50 [11]: 6040 nM (active)
AC50 [12]: 3190 nM (active)
outcome [13]: inactive
